Source: PubChem
IL1B secr inh = qHTS for Inhibitors of Inflammasome Signaling: IL-1-beta AlphaLISA Primary Screen; THP-1 LPS/ATP IL-1B secretion, AlphaLISA, 16 h; active compounds read low; activity change, % at 57.5 µM; 360,000 compounds, 4.7% hits; in the data active = activity change below about -50%; inconclusive = mostly about -30% to -49%
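THP-1 cells pretreated 1 hr with compounds (up to 57.5 uM final), then stimulated with LPS (250 ng/mL final) plus ATP (1.25 mM final); secreted IL-1B measured by AlphaLISA after 16 hr, decreased signal indicating inhibition.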
ELG1 DNA repair = qHTS screen for small molecules that inhibit ELG1-dependent DNA repair in human embryonic kidney (HEK293T) cells expressing luciferase-tagged ELG1; HEK293T ELG1-luciferase reporter, luminescence, 16 h; DNA damage induced by 5-fluorouridine; Potency, µM (top dose mostly 46.1 µM), without a hit: at the highest dose activity change, negative = inhibition, most hits filed as inhibitors; AID 504467, 2011; 330,000 compounds, 2.3% hits; also: potency is read from the fitted curve at half-maximal effect; nearly all actives have a fitted effect of over 55% in size
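Quantitative HTS, concentration-response format. 2,000 cells/well co-treated with 5-fluorouridine and compound, 16 hr in 5% CO2 at 37 °C; ONE-Glo luminescence read after 30 min.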
TDP1 cell noCPT = qHTS for Inhibitors of human tyrosyl-DNA phosphodiesterase 1 (TDP1): qHTS in cells in absence of CPT. DT40 Tdp1-/- hTDP1 cells, no CPT, ATP luminescence, 48 h. Potency, µM (highest dose often 46.2 µM), inactives show top-dose activity change, negative = growth inhibition, actives largely listed as inhibitors. 420,000 compounds, 15% hits; also: potency is read from the fitted curve at half-maximal effect; nearly all actives have a fitted effect of over 55% in size
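Readout: luminescence from CellTiter-Glo after 30 min in the dark at RT. Cells: DT40 Tdp1-/- with stable hTDP1, 400/well. Exposure: compounds alone, ≥48 hr, 37 °C.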
HT1080-NT tox = qHTS for induction of synthetic lethality in tumor cells producing 2HG: qHTS for the HT-1080-NT fibrosarcoma cell line; HT-1080-NT fibrosarcoma viability, CellTiter-Glo ATP luminescence, 48 h; Potency, µM (series often up to 46.1 µM), for inactives: top-dose activity, negative = less viability, hits mostly cytotoxic; 360,000 compounds, 1.6% hits;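 also: NT is the 2HG producing partner of a matched IDH1 knockdown line; potency is read from the fitted curve at half-maximal effect; 0% = DMSO-treated cells and -100% = media-only wells without cells; nearly all actives have a fitted effect of over 55% in size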
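Compounds were tested in concentration-response format on HT-1080-NT cells for 48 hours at 37 degrees C. Cell viability came from CellTiter-Glo luminescence; curves were classified by r2, response magnitude and activity.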
TDP1 cell CPT = qHTS for Inhibitors of human tyrosyl-DNA phosphodiesterase 1 (TDP1): qHTS in cells in presence of CPT; chicken DT40 Tdp1-/-;hTDP1 cells + 20 nM CPT, ATP luminescence, 48 h; Potency, µM (highest dose often 46.2 µM), inactives show at the top dose activity change, negative = growth inhibition, hits mostly inhibitors; 420,000 compounds, 12% hits; also: potency is read from the fitted curve at half-maximal effect; nearly all actives have a fitted effect of over 55% in size
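Chicken DT40 Tdp1-/- cells complemented with human TDP1, 400 cells/well, exposed to compounds plus 20 nM camptothecin for at least 48 h at 37 C; viability read as ATP content by CellTiter-Glo luminescence.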
HT1080 IDH1KD tx = qHTS for induction of synthetic lethality in tumor cells producing 2HG: qHTS for the HT-1080-IDH1KD cell line; HT-1080 IDH1 knockdown viability, ATP luminescence, 48 h; 360,000 compounds, 2% hits; Potency, µM (top dose mostly 46.1 µM), inactives show at the highest dose activity, negative = toxicity, most hits filed as cytotoxic; AID 686971, 2013;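 also: potency is read from the fitted curve at half-maximal effect; 0% = DMSO wells and -100% = cell-free medium wells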
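CellTiter-Glo luminescence after 48 h compound exposure at 37 degrees C of IDH1-knockdown HT-1080 cells in 5% FBS RPMI. %Activity scaled between DMSO wells and cell-free media wells, with curves fitted and assigned curve classes.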
An asterisk follows results filed as active; ? = inconclusive; . = not tested or not shown; [ ] = another dose, or the depositor's remark. An excerpt weighted towards active compounds, which were near 19% of everything screened. Unless noted, calls follow the shape of the dose curve; as a rule, active = well fitted curve in the direction sought with a large enough effect; inconclusive = small, poorly fitted or top-dose-only effect, or another doubt; inactive = no such curve, though single readings can be large; an effect the other way counts as inactive or inconclusive. Unless noted, % is scaled to controls: 0 for no effect and ±100 for the full control effect.

SMILES | IL1B secr inh | ELG1 DNA repair | TDP1 cell noCPT | HT1080-NT tox | TDP1 cell CPT | HT1080 IDH1KD tx
Cc1nc(N2CCOCC2)c2c(C)c(C(=O)Nc3ccc(F)cc3Cl)sc2n1 | -14 | 19% | 1% | 22% | -9% | 14%
CC12CCC=CC1=C(C=O)C1C2CCC2(C)C(O)CCC12 (stereo unspecified) | -97* | . | 26µM* | -9% | ? | ?
Cc1ccc(N/N=C(\C#N)C(N)=S)cc1C | -9 | ? | 18µM* | -25% | 10µM* | -2%
COc1ccccc1/C=C/C=c1\sc2nc(=O)c(Cc3ccccc3)nn2c1=O | 0 | 23% | -15% | 3% | -3% | -1%
Cc1ccc(NC(=O)c2ccc(C#CC3(O)CCCCC3)cc2)cc1C | 2 | -11% | 16µM* | 6% | 23µM* | 3%
CCN(CC)c1cc(C)c2cc(NC(=O)c3cccc(OC)c3OC)ccc2n1 | . | . | 6.5µM* | . | 16µM* | .
Cc1cccc(C)c1OCc1cc(C(=O)N(C)CCc2ccccn2)no1 | -11 | 1% | ? | 2% | ? | 2%
C/C(=C\c1ccco1)CN1CCOc2ccc(C(C)(O)COc3ccccc3)cc2C1 (stereo unspecified) | . | . | ? | . | 19%[9.04 µM] | .
O=C(CCn1c(=O)[nH]c2ccsc2c1=O)N1CCN(c2ccc([N+](=O)[O-])cc2)CC1 | -21 | 18µM* | ? | 0% | 16µM* | -13%
Cc1ccc(CNC(=O)CCCCCn2c(=O)c3sccc3n(CC(=O)Nc3ccc(C)c(F)c3)c2=O)cc1 | . | . | ? | . | -5% | .
COC(=O)c1c(NC(=O)c2ccco2)sc(C(=O)Nc2ccc(F)cc2)c1C | 34 | ? | 23µM* | 5% | ? | 0%
Cc1cccc(NC(=O)c2nc[nH]c2C(=O)NC[C@@H](C)O)c1 | -5 | . | -21% | 1% | 12% | -12%
Cc1ccc(NC(=O)CSc2[nH]c(=O)ncc2C)cc1 | . | . | -15% | . | ? | .
CCCNC(=O)c1nn2c(C(F)(F)F)cc(-c3ccccc3)nc2c1Br | 14 | -12% | ? | 14% | -22% | 10%
CC(=O)OC1CC(OC(C)=O)[C@]2(C)C(CC(=O)[C@]3(C)C2CC[C@@]2(C)C(c4ccoc4)OC(=O)C4O[C@@]423)C1(C)C (stereo partly specified) | . | . | -13% | . | -8% | .
Cc1nc(C)c(C(=O)NCc2nc(-c3cccc(NC(=O)c4ccccn4)c3)oc2C)s1 | . | . | 2.9µM* | . | 3.3µM* | .
COc1cc(/C=C/C(=O)c2cccc([N+](=O)[O-])c2)cc(OC)c1OC | -61* | ? | 5.2µM* | ? | 5.8µM* | ?
CC(C)(C)OC(=O)N1CCC(c2c(C(=O)NCc3ccc4c(c3)OCO4)cnn2-c2ccc(F)cc2F)CC1 | . | . | -81% | . | ? | .
Cc1cc(C)cc(C(=O)N(CCc2ccccc2)C2CC3CCC(C2)N3C)c1 (stereo unspecified) | -65* | -18% | ? | ? | ? | ?
Cc1ccc(S(=O)(=O)N/N=C\c2ccc([N+](=O)[O-])o2)cc1 | -60* | 16% | 16µM* | 4% | 15µM* | -27%
Cc1ccc(C(=O)N/C(=C\c2ccc([N+](=O)[O-])cc2)C(=O)NCCc2ccccc2)cc1 | 10 | 17% | ? | ? | ? | 11µM*
CCOc1cc(N2CCOCC2)c(OCC)cc1NC(=O)c1ccco1 | 4 | -25% | 12µM* | 9% | -18% | 10%
Cc1ccccc1Cn1c(SCc2ccc(C(=O)NC3CCCCC3)cc2)nc2ccncc21 | . | . | ? | . | 23µM* | .
CC(Nc1oc(-c2ccc(COc3ccccc3)o2)nc1C#N)c1ccccc1 (stereo unspecified) | . | . | 9.2µM* | . | 6.5µM* | .
COC(=O)[C@@]12OC[C@]34[C@H]([C@@H](O)[C@@H]1O)[C@@]1(C)C(=O)C(O[C@@H]5OC(CO)[C@@H](O)[C@@H](O)[C@@H]5O)=C[C@@H](C)[C@@H]1C[C@H]3OC(=O)[C@H](OC(=O)/C=C(\C)C(C)(C)OC(C)=O)[C@@H]24 (stereo partly specified) | -56* | 6.5µM* | 3.3µM* | ? | 5.2µM* | ?
SMILES | IL1B secr inh | ELG1 DNA repair | TDP1 cell noCPT | HT1080-NT tox | TDP1 cell CPT | HT1080 IDH1KD tx
Cc1cccc(-n2ccnc2SCC(=O)Nc2nccs2)c1C | 7 | ? | 16µM* | -7% | ? | -6%
CN(C)c1ccc(CNC(=O)CC[C@H]2O[C@@H](n3cnc4c(NC(=O)c5ccccc5)ncnc43)[C@H](O)[C@@H]2O)cc1 | ? | . | -4% | -3% | -46% | 2%
CCCN1CCN(c2ncnc3sc(C(=O)Nc4ccc(N(CC)CC)cc4C)c(C)c23)CC1 | . | . | 15µM* | . | 23µM* | .
Cc1ccc(C(=O)Nc2sc3c(c2C(=O)O)CCC(C)C3)o1 (stereo unspecified) | -8 | ? | 21µM* | ? | ? | ?
FC(F)(F)c1ccncc1-c1nnnn1-c1ccc(Cl)cc1 | 7 | ? | ? | 5% | -19% | 1%
Cc1c(C(=O)O)oc2c1-c1nn(Cc3ccccc3Cl)cc1CC2 | . | . | ? | . | 6% | .
COc1ccccc1N1CCN(C2CCCN(C(=O)CCC(=O)N(C)C)C2)CC1 (stereo unspecified) | 10 | 2% | -3% | 4% | 11% | 5%
Cc1ccc(OCC(=O)c2cc(C)n(C3CC3)c2C)c([N+](=O)[O-])n1 | 4 | ? | 23µM* | 4% | ? | 3%
Cc1cccc(C(=O)Nc2ccc(C(=O)OCc3cc(=O)n4nc(CC(C)C)sc4n3)cc2)c1 | . | . | ? | . | -8% | .
CC(C)CSc1nnc2c3ccccc3n(C)c2n1 | -20 | ? | ? | -6% | -10% | -21%
COc1cc(/C=N/NC(=O)c2ccc3nc[nH]c3c2)cc(OC)c1OC | -67* | 0% | -2% | 6% | 3% | 12%
